This is a sample that favours compounds with a hit; in the whole collection about 2.1% have one here.
MsrA inhibitor = inhibits bovine methionine sulfoxide reductase A; purified bovine MsrA, absorbance read-out; inhibition, % at 15.5 µM; 360,000 tested, 0.75% active; in the data active means inhibition above about 4.5%
ABCB6 inh MLPCN = human ABCB6 transporter inhibition. K562-ABCB6 porphyrin accumulation, flow cytometry, 1 h; stronger effect = lower value. Q9NP58. AID 602162. 360,000 tested, 0.19% active. fluorescence ratio to DMSO, % at 10 µM;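 active means fluorescence ratio to DMSO below 75%, the collection mean minus 3 SD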;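 further: signal is porphyrin accumulated inside mitochondria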
Target sequence (Q9NP58 whole entry, looked up): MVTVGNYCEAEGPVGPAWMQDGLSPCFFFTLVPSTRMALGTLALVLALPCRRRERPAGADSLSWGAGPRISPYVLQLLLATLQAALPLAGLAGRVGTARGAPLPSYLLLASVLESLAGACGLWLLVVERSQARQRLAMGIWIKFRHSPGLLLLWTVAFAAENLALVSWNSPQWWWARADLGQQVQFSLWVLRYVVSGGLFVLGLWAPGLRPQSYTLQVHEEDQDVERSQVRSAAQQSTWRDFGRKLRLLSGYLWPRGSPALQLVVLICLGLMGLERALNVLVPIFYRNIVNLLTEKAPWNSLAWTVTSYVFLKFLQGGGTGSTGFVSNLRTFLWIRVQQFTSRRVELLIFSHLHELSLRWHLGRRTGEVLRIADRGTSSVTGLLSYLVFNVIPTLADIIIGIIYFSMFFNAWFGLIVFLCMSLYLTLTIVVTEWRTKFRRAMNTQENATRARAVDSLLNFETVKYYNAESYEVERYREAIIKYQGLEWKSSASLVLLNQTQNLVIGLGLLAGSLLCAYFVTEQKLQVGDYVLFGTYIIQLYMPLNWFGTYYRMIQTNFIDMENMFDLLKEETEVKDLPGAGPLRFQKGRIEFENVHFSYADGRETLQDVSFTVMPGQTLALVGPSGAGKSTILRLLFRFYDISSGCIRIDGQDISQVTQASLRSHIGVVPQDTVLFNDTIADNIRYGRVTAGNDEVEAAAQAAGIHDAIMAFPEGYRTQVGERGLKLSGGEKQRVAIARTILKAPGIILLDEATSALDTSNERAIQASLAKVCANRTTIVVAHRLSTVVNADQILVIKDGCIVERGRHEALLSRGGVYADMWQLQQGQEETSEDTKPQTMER
bovine MsrA act = activators of bovine methionine sulfoxide reductase A | activation, % at 10.6 µM | purified bovine MsrA, absorbance read-out | 360,000 tested, 0.3% active; in the data active means activation above about 7.5%
SMARCA2 act = increases SMARCA2 function in MMTV reporter cells; 370,000 tested, 1% active; activation, % at 9.1 µM; MG213 cells, MMTV-luciferase reporter, dexamethasone, overnight; AID 652017; in the data active means activation above about 7.8%
MsrA act confirm = confirmation of bovine methionine sulfoxide reductase A activators. activation, % at 10.6 µM. 1,000 tested, 12% active. purified bovine MsrA, absorbance read-out. shares compounds with bovine MsrA act; in the data active means activation above about 4%;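 further: enzyme coupled to thioredoxin and thioredoxin reductase with NADPH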
Hits are given with their value; i = inactive; nt = no result given; ! = repeats disagree.

SMILES | MsrA inhibitor | ABCB6 inh MLPCN | bovine MsrA act | SMARCA2 act | MsrA act confirm
CC(C)[C@H](NC(=O)[C@@H]1CCCN1)C(=O)N1CCC2CCN(S(=O)(=O)c3ccccc3)CC21 (some centres undefined) | nt | nt | nt | i | nt
COCCN1C(=O)c2cc(C(=O)Nc3ccc(OC)c(OC)c3)ccc2C1Nc1ccc(OC)c(OC)c1 (centres undefined) | i | i | 12 | i | i
COc1ccc(-c2csc(/C(C#N)=C/Nc3cc4oc5ccccc5c4cc3OC)n2)cc1 | i | i | 13 | i | i
COc1ccccc1CNC(=O)c1ccc(NS(=O)(=O)c2cccs2)cc1 | i | i | i | i | nt
CCC(NC(=O)c1ccc2c(ccn2Cc2cccc(-c3ccc(C(=O)O)cc3)c2)c1)c1ccccc1 (centres undefined) | nt | nt | nt | i | nt
CCN1CCN(Cc2ccc(NC(=O)c3ccc(C)c(NC(=O)C[C@@H]4NC(=O)[C@H](Cc5ccccc5)NC4=O)c3)cc2C(F)(F)F)CC1 | i | i | 7.7! | i | i
CCOC(=O)N1CCN(C(=O)C[C@H]2C[C@@]3(C(=O)OCC)CCCC4=C3N(CCC4)C2=O)CC1 | nt | nt | nt | i | nt
CC(C)CCN1CCC(CN2C(=O)C(=O)NC[C@@H]2CC(C)C)CC1 | i | i | 11.6 | i | i
CCOC(=O)c1ccc(Cl)c(NC(=O)c2ccc(-c3ccccc3)cc2)c1 | i | i | i | i | nt
CC(C)COC(=O)c1ccc(N2C(=O)c3ccccc3C2=O)cc1 | i | i | 7.9 | i | 5.5
O=S1(=O)CC(N2CCC(c3ccccc3)CC2)CN1Cc1ccccc1 (centres undefined) | i | i | i | i | nt
Cc1cccc(NC(=O)c2cc(S(=O)(=O)N3CCCCC3)ccc2Cl)n1 | i | i | 12 | i | i
NC(=O)c1ccc(NC(=O)COC(=O)C2CC3C=CC2C3)cc1 (centres undefined) | i | i | i | i | nt
COc1ccc(CC(=O)Nc2sc3c(c2C(N)=O)CCCC3)cc1 | i | i | 8.4 | i | i
Cc1ccc(C(=O)Nc2cccc(C(=O)N3CCOCC3)c2)cc1Cl | i | i | 21 | i | i
CCOC(=O)C(Oc1ccc2c(-c3ccccc3)cc(=O)oc2c1C)c1ccccc1 (centres undefined) | i | i | 8.0 | i | i
C[C@H]1C2CC(OC(=O)NCCCc3ccccc3)C(C2)[C@H]2CCCCN21 (some centres undefined) | nt | nt | nt | i | nt
Oc1ccc(C[C@H]2CNC(=S)N2C[C@H]2CCCN2C[C@H](Cc2ccccc2)N2C[C@H](Cc3ccc(O)cc3)N(CC3CCCCCC3)C2=S)cc1 | i | i | i | i | nt
CC1=C(C)CS(=O)N(c2ccc(S(N)(=O)=O)cc2)C1 (centres undefined) | i | i | 7.8 | i | i
COc1cc(C2C(C(=O)c3ccco3)=C(O)C(=O)N2CCc2ccccc2)ccc1O (centres undefined) | i | i | i | i | nt
Cc1cccc(OCCCN2CCCCCC2)c1 | i | i | i | i | nt
Cc1c(N=NC2=C(O)CCCC2=O)c(=O)n(-c2ccccc2)n1C | i | i | i | i | nt
C/C(=N\NC(=O)c1ccc(CSc2nncn2C)cc1)c1cccs1 | i | i | i | i | nt
COc1cc(NC(=O)c2cc(-c3cc(F)ccc3OC(C)C)n[nH]2)cc(OC)c1OC | i | i | 9.4 | i | i
Cc1cccc(NC(=O)NC(=O)c2ccccc2)n1 | i | i | 8.1 | i | i
SMILES | MsrA inhibitor | ABCB6 inh MLPCN | bovine MsrA act | SMARCA2 act | MsrA act confirm
CN1CCN(C(=O)CN(c2cccc(Cl)c2)S(=O)(=O)c2ccccc2)CC1 | i | i | 11 | i | i
O=C(COC(=O)c1ccc(Cl)c(S(=O)(=O)N2CCN(c3ccc(F)cc3)CC2)c1)Nc1cccc(Cl)c1 | i | i | 12 | i | i
COC(=O)[C@]12C[C@H](CC(=O)NCCc3ccccc3OC)C(=O)N(Cc3ccco3)C1=C[C@H](COCc1ccccc1)O[C@@H]2C | nt | nt | nt | i | nt
CC(Sc1nnc(-c2ccco2)n1C)C(=O)NC1CCCC1 (centres undefined) | i | i | 17 | i | i
Cc1ccccc1CS(=O)(=O)Cc1ccc(C(=O)Nc2ccccc2C)o1 | nt | nt | nt | i | nt
CCCCOc1ccc(C(=O)NC2CCCCN(CC)C2=O)cc1 (centres undefined) | nt | nt | nt | i | nt
COc1ccc(OC)c(/C=N/N(CCC#N)C2=NS(=O)(=O)c3ccccc32)c1 | i | i | 7.9 | i | 5.3
NCCc1nnc(SCc2ccc(F)cc2)o1 | i | i | i | i | nt
CCCC1=C(C(=O)OCC)C(c2ccco2)C(C#N)=C(N)O1 (centres undefined) | i | i | i | i | nt
CC1(C)Cc2c(c(N3CCOCC3)nc3sc(C(=O)Nc4ccc(Cl)cc4)c(N)c23)CO1 | i | i | i | i | nt
COC(=O)c1cccc(OCC(C)CN2CCC(C(O)(c3ccccc3)c3ccccc3)CC2)c1 (centres undefined) | nt | nt | nt | i | nt
CC(C)C[C@H]1CNC(=O)C(=O)N1C[C@@H]1CCCN1C[C@H](Cc1ccccc1)N1C[C@H](Cc2ccccc2)N(CC2CCCCC2)C(=O)C1=O | i | i | 7.9 | i | i
N#Cc1cc2c(nc1SCC(=O)Nc1nccs1)CCCCC2 | i | i | i | i | nt
COC(=O)[C@]12C[C@H](CC(=O)NCCc3ccccc3OC)C(=O)N(Cc3ccco3)C1=C[C@H](C(C)(C)C)O[C@@H]2C | nt | nt | nt | i | nt
O=C(CSc1nc2ncccc2[nH]1)N1CCOCC1 | nt | nt | nt | i | nt
CC1CC(C)CN(C(=O)CSC2=Nc3ccccc3C3=NC(Cc4c[nH]c5ccccc45)C(=O)N23)C1 (centres undefined) | nt | i | i | nt | nt
CC1=C(C#N)C(Nc2ccc(Cl)cn2)(C(F)(F)F)C(=O)N1 (centres undefined) | i | i | 10 | i | i
O=C(N[C@H](C(=O)N1CCC[C@H]1C(=O)NCc1ccccc1)C1CCCCC1)c1ccc(Cl)cc1Cl | i | nt | nt | i | nt
COC(=O)c1ccccc1S(=O)(=O)N1CCC(C(=O)NC2CCCCC2)CC1 | i | i | 11 | i | i
CCCS(=O)(=O)N1CCCC(C(=O)N2CCC(Cc3ccccc3)CC2)C1 (centres undefined) | i | i | 7.7 | i | i
COc1ccc(N2CC(C(=O)OCC(=O)Nc3cc(C)on3)CC2=O)cc1 (centres undefined) | i | i | 8.0 | i | i
CC(=O)c1c(C)nc(-c2ccc(Cl)cc2)nc1N=CN(C)C | i | i | i | i | nt
Cc1ccc(C)c2nc3sc(C(=O)N4CCOCC4)c(N)c3cc12 | i | i | 8.8 | i | 4.9
Cc1ccc(OCC(=O)Nc2cc(-c3nn4c(C)nnc4s3)ccc2C)cc1 | i | i | 9.7 | i | i
COC(=O)C1=C(C)N(Cc2cccc(C(F)(F)F)c2)C(=NCc2ccc3c(c2)OCO3)NC1c1ccc(F)cc1 (centres undefined) | i | nt | nt | i | nt
SMILES | MsrA inhibitor | ABCB6 inh MLPCN | bovine MsrA act | SMARCA2 act | MsrA act confirm
CC(C)CNC(=O)C1(C)CCCN1C(=O)CCc1cccs1 (centres undefined) | i | i | i | i | nt
CN(CCCC1CCCC1)C(=O)c1cc(COc2ccc(F)cc2F)on1 | i | i | 9.1 | i | i
CC(=O)N1CCN(C2=NC(=O)C(=C3CCCCC3)S2)CC1 | i | i | i | i | nt
Cc1ccc(NC(=O)CN(C)C(=O)c2cccc(S(=O)(=O)N3CCc4ccccc4C3)c2)cc1 | i | i | 10 | i | i
CC1(C(=O)NS(=O)(=O)c2cccs2)CCN1C(=O)C1(c2ccc(Cl)cc2)CC1 (centres undefined) | i | i | i | i | nt
CCOC(=O)c1sc(=S)n(-c2ccccc2)c1SC | i | i | 9.2 | i | i
C=CCNC(=O)c1ccccc1NC(=O)c1ccccc1C | i | i | 8.6 | i | i
CC1CN(C(=O)c2cccc(S(=O)(=O)N3CCN(c4ccccc4)CC3)c2)CC(C)O1 (centres undefined) | i | i | 9.1 | i | i
C[C@@H]1NS(=O)(=O)c2cccc(Cl)c2O[C@@H]1c1ccccc1 | i | nt | nt | i | nt
O=C(CCNS(=O)(=O)c1cccc2nonc12)Nc1ccc(Cl)cc1 | i | i | 13 | i | i
O=C(OCC(=O)c1c[nH]c2ccccc12)c1ccc([N+](=O)[O-])s1 | i | i | 16.4 | i | 6.6
